The values below come from PubChem BioAssay AID1508645 (National Center for Advancing Translational Sciences (NCATS), 2021).

Molecules are shown by their SMILES. Inconclusive results are not listed. Where a call stands in place of a potency, no number is given. Activity calls are given as the source filed them. Calls come from the whole dose curve; as a rule, active = well fitted cell-killing curve with a large enough effect; inconclusive = small, poorly fitted or top-dose-only effect, or effect the other way; inactive = no such curve, though single readings can be large or run the other way.

A short description of this test: Cell viability assay in S16 Pmp22-HiBiT cells. To be noted: S16 Schwann Pmp22-HiBiT viability, CellTiter-Glo, 24 h; series mostly up to 27.9 µM. From the text:
Assay Provider: Jim Inglese Ph.D. National Center for Advancing Translational Science, National Institutes of Health, Rockville, MD CMT is a heterogeneous group of neurological disorders that affect approximately 1 in 2,500 people. In particular, the most common form of CMT, CMT1A is genetically linked to the duplication of the PMP22 gene which leads to Schwann cell overexpression, thus manifesting itself as a typical case of dose-sensitive diseases. To identify small molecule compounds that can mediate the expression of PMP22 we developed a phenotypic assay screening strategy by utilizing genome editing techniques to construct Schwann cell lines containing novel reporter technology to monitor the transcriptional or translational regulation of PMP22. For high sensitivity we use a bioluminescent reporter system embedded in the 3' UTR of the PMP22 gene (S16(c9) Pmp22-F2sN) to identify compounds that inhibit gene expression. […] We can further discriminate the effect of all transcriptionally active molecules on PMP22 translation or stability with an assay that incorporates a short NLuc peptide (HiBiT) at the C-terminus of expressed PMP22 (S16(f8) PMP22-HiBiT) allowing alpha complementation and luminescence detection of membrane-associated PMP22 protein. These assays were screened against the NCATS Sytravon Library Collection. Miniaturization of these assays to 1536-well plate format for quantitative high throughput screening (qHTS) yielded rich data sets immediately from the qHTS assay (S16(c9) Pmp22-F2sN), when compared with data from a cell viability assay (Cell TiterGlo) to identify compounds that decreased the output signals through cellular toxicity to streamline the selection process of actives for subsequent characterization using the HiBiT assay (S16(f8) PMP22-HiBiT).
Cell viability assay in S16 Pmp22-HiBiT cells PROTOCOL TABLE (format as described by Inglese J, Shamu CE and Guy RK. 2007) SEQUENCE No. (e.g., 1, 2, 3, etc.); PARAMETER (e.g., Cells, Incubation, Reagent, etc.); VALUE and DESCRIPTION. 1. Cells. Add 500-1,000 cells in 4 uL in growth media (DMEM High Glucose, No Phenol Red media + 10% heat-inactivated FBS + 1% Pen/Strep supplemented media) per well into Greiner 1536-well white/solid bottom high base, TC-treated plates. 2. Compounds. Library compounds and controls added at 23nL per well, transferred by Pin Tool. 3. Incubation. Incubate plates at 37C, 5% CO2, 95% RH for 24 h. 4. Reagent. Add 3uL CellTiter-Glo per well of Greiner 1536-well plates. 5. Incubation. Incubate plates at room temperature for 15 min., protect from light. 6. Detector. Luminescence measured using CCD-based camera (Viewlux). NOTES (numbers refer to Sequence numbers above; values are from representative experiments) 6. Luminescence Read: Clear filter; Exposure = 1 sec, Gain = High, Speed = Slow, Binning = 2X REFERENCES: 1. Inglese J, Shamu CE and Guy RK, Reporting data from high throughput screening of small molecule libraries, Nature Chemical Biology, 2007, 3(8): 438-441. doi.org/10.1038/nchembio0807-438 2. Yasgar A, Shinn P, Jadhav A, Auld DS, Michael S, Zheng W, Austin CP, Inglese J and Simeonov A, Compound Management for Quantitative High-Throughput Screening. J. Assoc. Lab. Auto., 2008, 13: 79-89. doi: 10.1016/j.jala.2007.12.004
In general terms: The HiBiT peptide binds its large partner to form an active luciferase.
With `COc1ccc(OC)c(NC(=O)CSc2c3c(nc4ccccc24)CCCC3)c1`, the Potency was 16.2 µM (active).

For the molecule `COc1ccccc1Nc1c2c(nc3ccc(NC(=O)/C=C/c4cccc(OC)c4OC)cc13)CCCC2`, the Potency was 16.2 µM (active).

As to `Cc1cc(NC(=O)C2CCCN(S(=O)(=O)c3cccc4nonc34)C2)ccc1Br` (stereo not given), the Potency result is “inactive”.

`CCOC(=O)c1ccc(N2C(=O)c3[nH]nc(-c4ccc(C)cc4)c3C2c2ccc(O)c(OCC)c2)cc1` (stereo not given): the Potency result was “inactive”.

`O=S(=O)(NCC(c1ccco1)S(=O)(=O)c1cccs1)c1ccc(Cl)cc1` (stereo not given): the Potency result was “inactive”.

On to `Cc1ccc(NC(=O)N2CCc3cc(S(=O)(=O)N4CCC(C)CC4)ccc32)cc1F`, for which the Potency entry was “inactive”.

As to `COc1ccc(CCNC(=O)Cn2c(-c3cccs3)cc3cc(F)ccc32)cc1OC`, the Potency result was “inactive”.

On to `Cc1ccc(CNC(=O)c2ccc(Nc3nc4ccccc4n4nnnc34)cc2)cc1`, for which the Potency entry was “inactive”.

`Cc1ccc(CNC(=O)c2nc(S(=O)(=O)Cc3ccc(C)cc3)ncc2Cl)cc1`: the Potency entry was “inactive”.

For the molecule `COc1ccc(Cl)cc1NC(=O)CCCS(=O)(=O)c1nc(-c2ccc(OC)c(OC)c2)cc(C(F)(F)F)n1`, the Potency is 6.45 µM (active).

Turning to `CCOCCCNC(=O)c1ccc(-n2c(-c3ccccc3)cc3c2CCC(C)C3)cc1` (stereo not given), the Potency entry was “inactive”.

Take `Cc1cccc(Nc2c3c(nc4nncn24)CCC3)c1C`: the Potency entry is “inactive”.

With `COc1ccc(-c2noc(CSc3nnc(-c4ccncc4)n3-c3ccc(C)cc3)n2)cc1`, the Potency result is “inactive”.

`Cc1ccc(OCC(=O)Nc2ccc3nc(SCC(=O)N4CCc5ccccc54)sc3c2)cc1`: the Potency entry was “inactive”.

`COc1ccc(NC(=O)c2oc3ccccc3c2NC(=O)Cc2ccc(F)cc2)c(OC)c1`: the Potency result is “inactive”.

In the case of `COc1ccc(Br)cc1CC1C(=O)Nc2ccccc21` (stereo not given), the Potency entry was “inactive”.

`COc1ccc(NC(=O)c2nc(S(=O)(=O)Cc3ccc(C)cc3)ncc2Cl)cc1`: the Potency is 8.13 µM (active).

With `COc1cccc(-n2c(SCC(=O)c3ccc(Cl)cc3)nc3c([nH]c4ccccc43)c2=O)c1`, the Potency entry is “inactive”.

On to `CCOC(=O)c1cc2c(=O)n3ccccc3nc2n(Cc2ccco2)c1=NC(=O)c1cc(C)cc(C)c1`, for which the Potency result was “inactive”.

Consider `CCC(=O)C1=C(c2cccc([N+](=O)[O-])c2)N(C(=O)CC)n2c(nnc2C2CCCCC2)S1`, for which the Potency result was “inactive”.

`CCc1ccc(C(=O)c2cn(CC(=O)Nc3cc(OC)cc(OC)c3)c3ccc(CC)cc3c2=O)cc1`: the Potency entry was “inactive”.

For `Cc1cccc(CS(=O)(=O)c2ncc(Cl)c(C(=O)Nc3nc4ccc(F)cc4s3)n2)c1`, the Potency was 6.45 µM (active).

For the molecule `COc1ccccc1Nc1nn2c(=O)c3ccc(C(=O)Nc4ccc(F)cc4)cc3nc2s1`, the Potency was 4.57 µM (active).

As to `COc1ccc(Nc2nc3c(S(=O)(=O)c4ccccc4)nnn3c3ccc(Cl)cc23)cc1`, the Potency result is “inactive”.

For the molecule `O=C(CSc1nc2c([nH]c3ccccc32)c(=O)n1-c1cccc(Cl)c1)c1ccccc1`, the Potency entry was “inactive”.

On to `COCCCNC(=O)c1ccc2c(c1)N=C(C)c1c(C)ccc(C)c1S2`, for which the Potency result is “inactive”.

For `CCC(=O)N1CCc2cc(S(=O)(=O)CCC(=O)Nc3ccc(Cl)c(C(F)(F)F)c3)ccc21`, the Potency entry is “inactive”.

For the molecule `O=C(Cn1c(-c2cccs2)cc2cc(F)ccc21)NCCCN1CCN(c2ccc(F)cc2)CC1`, the Potency entry was “inactive”.

For the molecule `COC(=O)c1c(-c2ccc(Cl)cc2)noc1N1CCN(c2ccccc2OC)CC1`, the Potency result was “inactive”.

With `CCc1ccc(OCC(=O)Nc2cc3oc4ccccc4c3cc2OC)cc1`, the Potency entry was “inactive”.

As to `CCCn1c(=N)c(C(=O)NC(C)c2ccccc2)cc2c(=O)n3ccccc3nc21` (stereo not given), the Potency entry is “inactive”.

`COc1ccccc1CNC(=O)CSc1nnc(C)c2c(C)n(-c3ccccc3)nc12`: the Potency entry is “inactive”.

On to `Cc1ccc(S(=O)(=O)c2nnn3c2nc(NC2CCCCCC2)c2sccc23)cc1C`, for which the Potency result is “inactive”.

Take `CCC(Sc1nc2ccccc2c2nc(-c3ccccc3)nn12)C(=O)Nc1cccc(OC)c1` (stereo not given): the Potency entry was “inactive”.

Take `COc1ccc(N(CC(=O)Nc2cc(Cl)ccc2C)S(=O)(=O)c2c(C)noc2C)cc1`: the Potency result is “inactive”.

In the case of `Cc1cc(C)c(NC(=O)Cn2c(=O)n(Cc3ccco3)c(=O)c3ccc(C(=O)NC4CCCC4)cc32)c(C)c1`, the Potency result is “inactive”.

In the case of `CCc1ccccc1Nc1nn2c(=O)c3ccc(C(=O)Nc4cc(C)cc(C)c4)cc3nc2s1`, the Potency is 6.45 µM (active).

In the case of `Cc1ccc(NC(=O)CSc2nc3ccc(NC(=O)COc4ccc(C)cc4)cc3s2)cc1`, the Potency result is “inactive”.

Regarding `O=C(NCCCN1CCN(c2ccc(F)cc2)CC1)c1cc2c(Cl)nc3ccccc3c2s1`, the Potency entry is “inactive”.

With `Cc1c(Cl)cccc1NC(=O)c1oc2ccc(S(=O)(=O)N3CCC4(CC3)OCCO4)cc2c1C`, the Potency entry was “inactive”.
